Hits are enriched below; roughly 3% of the tested compounds scored in any of these assays.
14-3-3 Bad PPI: inhibitors of 14-3-3 zeta/Bad binding, primary screen, biochemical, TR-FRET, bovine 14-3-3 zeta; TR-FRET 14-3-3zeta/Dy647-pBad peptide displacement, 1 h; 14-3-3 protein zeta/delta (Bos taurus), P63103; inhibition, % at 21.7 µM; AID 781, 2007; 220,000 tested, 0.71% active;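 active = inhibition above about 70%, limit read from the data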
Target sequence (P63103 whole entry, looked up): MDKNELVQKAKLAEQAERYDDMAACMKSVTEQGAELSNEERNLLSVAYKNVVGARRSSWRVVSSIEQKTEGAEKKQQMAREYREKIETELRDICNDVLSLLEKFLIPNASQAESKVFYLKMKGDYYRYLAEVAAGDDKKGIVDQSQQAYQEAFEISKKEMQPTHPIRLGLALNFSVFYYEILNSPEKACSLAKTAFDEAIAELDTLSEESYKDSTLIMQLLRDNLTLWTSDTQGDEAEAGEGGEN
HMGR II inh: inhibitors of E. faecalis class II HMGR, primary screen, biochemical, Enterococcus faecalis | inhibition, % at 10 µM | purified E. faecalis HMGR, NADPH absorbance 340 nm kinetic | 190,000 tested, 0.41% active;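 active = inhibition above a set limit, the median over all tested compounds plus 3 SD, cut at about 9.5% in these data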;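 note: enzyme runs in reverse so mevalonate oxidation gives rising NADPH absorbance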
ROMK primary: ROMK potassium channel modulators, primary screen, cell-based, thallium flux, MLSMR library; ATP-sensitive inward rectifier potassium channel 1 (Homo sapiens), P48048; Tet-inducible ROMK, thallium flux fluorescence; actives lie on both sides; B-score at 10 µM; 130,000 tested, 2% active; AID 1918, 2009;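 active = signal ratio slope over the read window, or its plate-corrected B-score, at least 3 SD from the plate mean, either direction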;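 note: B-score of the F/F0 ratio slope over 7 to 12 s after thallium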
TNF death inh: inhibitors of TNF-alpha triggered necroptosis, primary screen, cell-based, Jurkat FADD-/-, single concentration; 220,000 tested, 0.068% active; activation (protection from cell death), % at 10 µM; Jurkat FADD-/- TNF necroptosis rescue, ATP luminescence, 24 h; 0 = TNF only, 100 = no-TNF cells;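 active = activation, meaning protection from cell death, of at least 50% relative to plate controls; inactive = activation below 50%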;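 note: necroptosis triggered by 40 ng/mL TNF-alpha added together with compound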
Calpain2 inh: inhibitors of pig calpain II, primary screen, biochemical, fluorogenic peptide substrate, 1536-well; purified calpain II, 30 min; inhibition, % at 16 µM; 220,000 tested, 0.37% active; AID 1236, 2008;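 active = inhibition above about 50%, limit read from the data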
L929 necroptosis: inhibitors of zVAD-triggered necroptosis, primary screen, L929 cells; L929 zVAD necroptosis rescue, ATP luminescence, 24 h; with zVAD 60 µM; viability rescue, % at 10 µM; 220,000 tested, 0.38% active; AID 1377, 2008;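 active = activation, scaled between plate controls, above about 75%, limit read from the data; inactive = activation under that limit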
Numbers stand for hits; 0 = inactive; - = no result given; [ ] = dose if it differs, or a comment.

SMILES	14-3-3 Bad PPI	HMGR II inh	ROMK primary	TNF death inh	Calpain2 inh	L929 necroptosis
N#Cc1c2c(c(-c3ccccc3Cl)[nH]c1=S)CCCC2	0	24.1	0	0	0	0
CC(=O)CC(c1ccc([N+](=O)[O-])cc1)c1c(O)c2ccccc2oc1=O (centres undefined)	0	0	0	0	0	0
CC(=O)c1ccc(N(C(=O)Cn2nnc(-c3ccccc3)n2)C(C(=O)NC2CCCCC2)c2ccccn2)cc1 (centres undefined)	0	0	0	0	0	0
COc1cc2c(cc1OC)-c1cc(NCc3ccccn3)nc(=O)n1CC2	91[fluorescence artefact?]	0	-	0	0	0
CCOC(=O)CSc1nc2sc3c(c2c(=O)n1C1CCCCC1)CCN(C)C3	0	0	-3.52	0	0	0
CC(C)C[C@H](NC(=O)NCc1ccc(F)cc1)C(=O)O	0	-	-	0	0	0
O=C(c1ccc(F)cc1)C(CCCCCC(CN1CCOCC1)C(=O)c1ccc(F)cc1)CN1CCOCC1 (centres undefined)	70.4	0	-	0	0	0
CC1CCc2c(sc(NC(=O)c3ccccc3C(=O)O)c2C#N)C1 (centres undefined)	0	0	-	0	0	0
NC(=S)N/N=C/c1coc2c(ccc3ccccc32)c1=O	89.0[fluorescence artefact?]	0	0	0	73.0	0
O=C1CCCC2=C1C(c1ccccc1)CC(=O)N2c1ccc(F)cc1F (centres undefined)	0	12	0	0	0	0
O=C(Cc1ncc(C(F)(F)F)cc1Cl)Nc1ccc(F)cc1	0	0	-	0	0	0
CCCCc1ccc(S(=O)(=O)N2CCN(C(=O)c3ccco3)CC2)cc1	0	0	0	0	0	0
CC(C)COc1ccc(C(=O)CCN2CCCCC2)cc1	79.0	0	-	0	0	0
COC(=O)C1=C(C)N(Cc2ccco2)C(=O)/C1=C\c1ccc([N+](=O)[O-])cc1	0	10	0	0	0	0
O=S1(=O)N=C(Oc2cccc3ccccc23)c2ccccc21	85.7	0	0	0	0	0
Oc1c(Cl)cc(Cl)cc1C=Nc1cc(C(F)(F)F)ccc1N1CCc2ccccc2C1	0	-	-	0	0	0
O=C(OCc1ccc(F)cc1)c1ccc2c(c1)-c1ccccc1C2=O	0	0	-	0	0	0
O=C(c1ccc(Cl)cc1)n1c(NCc2ccccc2)n[nH]c1=S	82	0	0	0	0	0
Cc1cc(-c2ccccc2)nc(N/N=C/c2ccc([N+](=O)[O-])cc2)n1	0	0	0	0	0	0
O=C(NCC1CCCO1)c1ccc(Cl)c(F)c1F (centres undefined)	0	15	-	0	0	0
Cc1ccc(CC(=O)Nc2ccc(F)c([N+](=O)[O-])c2)cc1C	0	0	0	0	0	0
Cc1cccc(NC(=O)Cn2c(=O)n(C)c3ccccc32)c1	0	11.8	0	0	0	0
Cc1nc(-c2ccccc2)sc1-c1ccnn1C	0	0	0	0	0	0
O=C(Nc1ccc(S(=O)(=O)Nc2ncccn2)cc1)c1cnc(Cl)c(Cl)c1	0	0	0	0	0	0
Cc1ccc(C(=O)CC2(O)C(=O)N(C)c3ccccc32)s1 (centres undefined)	0	14	0	0	0	0
SMILES	14-3-3 Bad PPI	HMGR II inh	ROMK primary	TNF death inh	Calpain2 inh	L929 necroptosis
Cc1cc(C)c2nc(N3CCCC(C(=O)NCCCN4CCOCC4)C3)sc2c1 (centres undefined)	0	0	0	0	0	0
COc1ccc(C)cc1S(=O)(=O)N1CCOCC1	0	0	0	0	0	0
O=C(Nc1ccc(Cl)cc1)NC1CCCCC1Cc1ccco1 (centres undefined)	0	0	-	0	53	0
Cc1cc(NC(=O)CSc2nnc(-c3ccncc3)n2N)ccc1Br	0	0	-	0	137	0
CC1(C)Cc2c(cnn2-c2ccccc2)-c2c1c1ccccc1n2CC(O)CBr (centres undefined)	0	0	-	0	0	0
O=C(COC(=O)c1ccc2c(c1)C(=O)N(c1cccc3ncccc13)C2=O)c1ccc(Cl)cc1	74.9	0	0	0	0	0
CSc1nc2[nH]c3c(c2c2nncn12)CC(C)(C)OC3	0	0	0	0	0	0
COCC(=O)Nc1ccc([N+](=O)[O-])cc1OC	0	0	0	0	0	0
CN1CCS/C1=C\C=C1/SC(=S)N(CC(=O)O)C1=O	0	0	-	0	64	0
COc1ccc2c(-c3ccccc3)cc(N3CCOCC3)nc2c1	86[fluorescence artefact?]	0	-	0	0	0
COc1ccc(S(=O)(=O)N2CC=C(C(=O)Nc3ccc(NC(C)=O)cc3)CC2)cc1	0	22	0	0	0	0
O=C1CC(Cc2ccccc2)C(=O)N1CCCn1ccnc1 (centres undefined)	75	0	0	0	0	0
O=S(=O)(Nc1nc2ccccc2nc1NCc1ccco1)c1ccc(Cl)cc1	0	0	-	0	0	0
COCCNC(=O)C(c1ccccc1C)N(C(=O)Cn1nnc2ccccc21)c1cccnc1 (centres undefined)	0	15	0	0	0	0
COc1ccc(N2C(=O)N(Cc3cccc(F)c3)c3ccccc3S2(=O)=O)cc1	0	0	0	0	63	0
CC(C)CCNC(=O)c1ccc2c(c1)ncn2C1CCCC1	0	0	0	0	0	0
Cc1ccc(Nc2nc(N)c([N+](=O)[O-])c(NCc3ccco3)n2)cc1C	0	0	0	0	0	0
O=c1cc2c(nn1Cc1ccccc1)-c1ccccc1CC2	0	0	0	0	0	0
O=C(Nc1nccs1)c1cc2c(s1)CCCCC2	0	0	0	52.5	0	0
CC(C(=O)N1CCCC1)N1CCN(c2ccccc2O)CC1 (centres undefined)	0	0	0	0	0	0
O=C(O)c1cccc(-n2cccc2C=C2C(=O)c3ccccc3C2=O)c1	0	0	0	0	0	0
CN(C)C(CNC(C(=O)Nc1ccc([N+](=O)[O-])cc1Br)c1ccccc1)c1ccccc1 (centres undefined)	0	0	0	0	53.0	0
O=C(O)c1ccn(Cn2cnc3ccccc32)n1	76	0	0	0	0	0
CCOC(=O)N1CCN(c2ccc(C(=O)c3cccc(F)c3)cc2)CC1	0	0	0	0	58	0
Cc1c(NC(=O)c2n[nH]c(=O)c3ccccc23)c(=O)n(-c2ccccc2)n1C	0	0	0	0	0	0
COc1ccc2c(c1)C(=O)CC(O)(C(F)F)O2 (centres undefined)	0	-	-	0	50.6	0
O=C(/C=C/c1cccs1)NC(=S)NNC(=O)c1ccccc1O	0	0	3.1	0	0	0
N#C/C(=C/c1ccc(N2CCCC2)c([N+](=O)[O-])c1)c1nc2ccccc2[nH]1	0	0	-	0	0	0
COc1ccc2cc(C3NC(=O)c4ccccc4N3)c(Cl)nc2c1 (centres undefined)	0	18.9	0	0	0	0
